Calls of active or inactive are those of the source. Unless noted, how the calls were made is not given here.
Legend:
[1] = compound effects on lung adenocarcinoma cell viability – A549, calcein-AM fluorescence, 48 h, basal, profiling panel (AID 1162); conditions: higher = more signal; further: test concentration not given here
[2] = compound effects on differentiated 3T3-L1 adipocyte viability – cell-based, 3T3-L1 adipocytes, calcein-AM fluorescence, 48 h, basal, profiling panel (AID 1163); conditions: 3T3-L1 adipocytes viability, higher = more signal; further: test concentration not given here
[3] = compound effects on hepatocellular carcinoma cell viability – HepG2, calcein-AM fluorescence, 48 h, basal, profiling panel (AID 1164); conditions: higher = more signal; further: test concentration not given here
[4] = compound effects on multiple myeloma cell viability – MM1S, calcein-AM fluorescence, 48 h, basal, profiling panel (AID 1165); conditions: higher = more signal; further: test concentration not given here
[5] = calcein-AM signal in unstimulated myeloma cells – cell-based, calcein-AM fluorescence, 48 h, PK04 Diversity Set, profiling panel (AID 1166); conditions: RPMI8226 myeloma viability, higher = more signal;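 further: cells grown under basal conditions without added stimulus; test concentration not given here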
[6] = JC-1 mitochondrial signal, unstimulated HepG2 cells – cell-based, JC-1 fluorescence, 24 h, 100 nL compound, profiling panel (AID 1167); conditions: HepG2 mitochondrial potential, higher = more signal; further: test concentration not given here
[7] = JC-1 mitochondrial signal, unstimulated adipocytes – cell-based, JC-1 fluorescence, 3T3-L1 adipocytes, 24 h, 100 nL compound, profiling panel (AID 1168); conditions: JC-1 mitochondrial fluorescence, higher = more signal, called active from +8 up or from −8 down; further: test concentration not given here
[8] = JC-1 mitochondrial signal, unstimulated myeloma cells – cell-based, JC-1 fluorescence, RPMI8226, 24 h, 100 nL compound, profiling panel (AID 1169); conditions: JC-1 mitochondrial potential fluorescence, higher = more signal; further: test concentration not given here
[9] = JC-1 mitochondrial signal, unstimulated MM1S myeloma – cell-based, JC-1 fluorescence, 24 h, 100 nL compound, profiling panel (AID 1170); conditions: MM1S mitochondrial potential, higher = more signal; further: test concentration not given here
[10] = resazurin metabolic signal in A549 cells – cell-based, resazurin fluorescence, 24 h, PK04 Diversity Set, profiling panel (AID 1171); conditions: A549 viability, higher = more signal, called active from +8 up or from −8 down; further: test concentration not given here
[11] = resazurin metabolic signal in HepG2 cells – cell-based, resazurin fluorescence, 24 h, PK04 Diversity Set, profiling panel (AID 1172); conditions: HepG2 viability, higher = more signal; further: test concentration not given here
[12] = budding yeast growth changes without added modifier – OD600, strain BY4716, 24 h, basal condition, primary screen (AID 1173); conditions: S. cerevisiae BY4716 growth, OD600, 24 h; higher = more signal, called active from +8 up or from −8 down
[13] = viability profiling in MM1S myeloma cells – cell-based, resazurin fluorescence, basal, 24 h, PK04 Diversity Set, profiling panel (AID 1174); conditions: higher = more signal, called active from +8 up or from −8 down; further: test concentration not given here
[14] = target: Dihydroorotate dehydrogenase (quinone), mitochondrial (Plasmodium falciparum (isolate 3D7)) (UniProt Q08210); experiment: inhibition of P. falciparum DHODH – biochemical, C-terminal His tag, absorbance 600 nm, primary screen (AID 1175); conditions: PfDHODH enzyme, DCIP absorbance 600 nm; higher = more signal, called active from +8 up or from −8 down;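 further: recombinant parasite enzyme with a five histidine tag at its C terminus; test concentration not given here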
[15] = inhibition of PAO1 biofilm formation – strain PAO1, LB-PBS medium, absorbance 600 nm, primary screen (AID 1176); further: test concentration not given here; conditions: P. aeruginosa PAO1 growth/biofilm, A600, 12 h; higher = more signal
[16] = growth modulation of vineyard yeast isolate – strain RM11-1a, OD600, basal, 24 h, primary screen (AID 1177);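 further: cultures grown under basal conditions with no added stressor; test concentration not given here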; conditions: S. cerevisiae RM11-1a growth, OD600, 24 h; higher = more signal, called active from +8 up or from −8 down
[17] = growth of efflux-deficient E. coli DRC39 – strain DRC39, OD650, 24 h, E. coli filamentation inducers, primary screen (AID 1178);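 further: growth measured as culture turbidity by optical density at 650 nm; test concentration not given here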; conditions: E. coli DRC39 acrAB, higher = more signal, called active from +8 up or from −8 down
[18] = growth of efflux-deficient E. coli DRC39 – strain DRC39, OD650, 48 h, E. coli filamentation inducers, primary screen (AID 1179);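 further: screen aims at cell division blockers that make cells filament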; conditions: E. coli DRC39 delta-acrAB growth, higher = more signal, called active from +8 up or from −8 down
[19] = viability profiling in RPMI8226 myeloma cells – cell-based, resazurin fluorescence, basal, 24 h, PK04 Diversity Set, profiling panel (AID 1180); conditions: higher = more signal;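 further: RPMI8826 multiple myeloma cell line at 5000 cells per well; test concentration not given here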
[20] = target: E3 ubiquitin-protein ligase XIAP (Homo sapiens) (UniProt P98170); experiment: small molecules binding XIAP protein – biophysical, small-molecule microarray, fluorescence 635 nm, primary screen (AID 1181); conditions: higher = more signal;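 further: score merges 667 nm emission and signal to noise over triplicate slides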
Chain of E3 ubiquitin-protein ligase XIAP (Homo sapiens) (P98170 whole entry, looked up): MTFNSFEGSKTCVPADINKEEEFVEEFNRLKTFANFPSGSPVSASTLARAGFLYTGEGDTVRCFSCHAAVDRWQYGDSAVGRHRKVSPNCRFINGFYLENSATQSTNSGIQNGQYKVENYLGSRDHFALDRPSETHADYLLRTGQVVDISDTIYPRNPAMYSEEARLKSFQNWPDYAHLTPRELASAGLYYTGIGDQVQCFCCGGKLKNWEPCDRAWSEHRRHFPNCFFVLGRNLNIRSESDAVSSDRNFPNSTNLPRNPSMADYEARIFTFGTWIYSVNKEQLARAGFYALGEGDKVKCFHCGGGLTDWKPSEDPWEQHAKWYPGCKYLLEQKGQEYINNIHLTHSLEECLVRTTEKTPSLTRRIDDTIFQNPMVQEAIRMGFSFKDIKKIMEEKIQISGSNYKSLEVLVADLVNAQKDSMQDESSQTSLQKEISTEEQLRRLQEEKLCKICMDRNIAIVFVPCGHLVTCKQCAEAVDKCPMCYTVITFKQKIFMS

Chain of Dihydroorotate dehydrogenase (quinone), mitochondrial (Plasmodium falciparum (isolate 3D7)) (Q08210 whole entry, looked up): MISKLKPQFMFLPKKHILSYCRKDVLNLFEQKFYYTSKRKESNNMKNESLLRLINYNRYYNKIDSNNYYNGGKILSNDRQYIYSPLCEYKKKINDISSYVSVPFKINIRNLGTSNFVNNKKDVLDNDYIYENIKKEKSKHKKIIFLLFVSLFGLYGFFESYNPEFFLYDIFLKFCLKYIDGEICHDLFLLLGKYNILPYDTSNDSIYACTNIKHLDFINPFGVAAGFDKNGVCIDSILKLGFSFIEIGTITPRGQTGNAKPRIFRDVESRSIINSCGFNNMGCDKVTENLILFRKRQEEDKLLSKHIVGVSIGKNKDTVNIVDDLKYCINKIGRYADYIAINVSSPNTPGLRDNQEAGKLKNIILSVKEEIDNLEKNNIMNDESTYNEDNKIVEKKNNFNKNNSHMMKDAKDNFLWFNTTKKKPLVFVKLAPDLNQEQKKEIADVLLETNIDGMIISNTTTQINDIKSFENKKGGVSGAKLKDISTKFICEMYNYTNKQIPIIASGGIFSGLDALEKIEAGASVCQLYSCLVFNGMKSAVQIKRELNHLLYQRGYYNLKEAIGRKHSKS

Row | SMILES | z-score [1] | z-score [2] | z-score [3] | z-score [4] | z-score [5] | z-score [6] | z-score [7] | z-score [8] | z-score [9] | z-score [10] | z-score [11] | z-score [12] | z-score [13] | composite z-score [14] | z-score [15] | z-score [16] | z-score [17] | z-score [18] | z-score [19] | composite z-score [20]
1 | COCCOC(=O)N1C(=O)[C@@]2(c3cc(C#CCNC(N)=O)ccc31)[C@H](C(=O)Nc1nc3ccccc3s1)[C@H]1C(=O)O[C@H](c3ccccc3)[C@H](c3ccccc3)N1[C@@H]2c1ccc(O)cc1 | -0.277 | -0.133 | -0.287 | -1.19 | 0.258 | -3.96 | -2.98 (inactive) | -0.776 | -1.14 | 0.14 (inactive) | 0.0612 | 1.1 (inactive) | -0.355 (inactive) | 0.582 (inactive) | 0.558 (inactive) | 1.37 (inactive) | 0.0967 (inactive) | -0.211 (inactive) | -1.37 | 0.273
2 | C=CCOC(=O)[C@H]1[C@@H]2C(=O)O[C@@H](c3ccccc3)[C@@H](c3ccccc3)N2[C@@H](c2ccc(OCCOC(=O)[C@H]3C[C@H]4C(=O)NCC(=O)N4[C@H]3c3ccc(O)cc3)cc2)[C@]12C(=O)Nc1ccccc12 | -0.759 | 0.645 | -1.05 | 0.117 | -0.259 | -1.42 | 0.962 (inactive) | -0.356 | -0.821 | 0.729 (inactive) | -0.0886 | 1.1 (inactive) | 1.02 (inactive) | 0.814 (inactive) | 0.916 (inactive) | 2.99 (inactive) | 0.504 (inactive) | -0.0754 (inactive) | 1.72 | -0.202
3 | COC(=O)[C@@]1(Cc2ccc(F)cc2)[C@H]2c3cc(C(=O)N(C)C)n(Cc4ccsc4Br)c3C[C@H]2CN1C(=O)c1ccccc1 | -0.981 | -0.291 | 0.191 | -0.766 | -0.985 | 2.64 | 0.18 (inactive) | 0.415 | -1.17 | -0.836 (inactive) | -1.05 | 1.08 (inactive) | -1.36 (inactive) | -0.713 (inactive) | 1 (inactive) | 0.47 (inactive) | -1.52 (inactive) | -0.85 (inactive) | -2.7 | 0.447
4 | COC(=O)[C@@]1(Cc2ccc(OC)cc2)[C@H]2c3cc(C(=O)N(C)C)n(Cc4c(CO)[nH]cc(C)c4=O)c3C[C@H]2CN1C(=O)c1ccccc1 | -1.38 | -0.621 | -0.177 | -0.314 | -0.411 | -0.67 | -1.33 (inactive) | -0.0347 | -1.24 | 0.252 (inactive) | -0.548 | -0.0117 (inactive) | -1.06 (inactive) | -0.501 (inactive) | 0.371 (inactive) | -0.463 (inactive) | -0.897 (inactive) | -0.542 (inactive) | -0.717 | -0.127
5 | COCCOC(=O)N1C(=O)[C@@]2(c3cc(C#CCCO)ccc31)[C@H](C(=O)N1CCN(c3ncccn3)CC1)[C@H]1C(=O)O[C@H](c3ccccc3)[C@H](c3ccccc3)N1[C@@H]2c1ccc(OCCO)cc1 | 0.451 | 0.474 | -0.442 | -1.07 | 0.863 | -1.02 | 0.0633 (inactive) | -0.185 | -1.02 | 0.427 (inactive) | 0.739 | 2.7 (inactive) | -0.632 (inactive) | -0.486 (inactive) | 1.17 (inactive) | 2.75 (inactive) | -0.77 (inactive) | -0.548 (inactive) | 0.555 | 0.0432
6 | C=CCNC(=O)[C@H]1[C@@H]2C(=O)O[C@@H](c3ccccc3)[C@@H](c3ccccc3)N2[C@@H](c2ccc(OCCO)cc2)[C@]12C(=O)N(C(=O)OCCOC)c1ccc(C#CCNC(N)=O)cc12 | 0.0935 | -0.585 | 0.854 | 0.952 | 1.27 | 0.0391 | 0.668 (inactive) | -0.596 | -0.919 | -0.226 (inactive) | 0.263 | 1.88 (inactive) | 0.31 (inactive) | -0.193 (inactive) | 1.45 (inactive) | 3.01 (inactive) | 1.45 (inactive) | 1.24 (inactive) | 1.09 | 0.0313
7 | CC(C)C[C@@H]1NC(=O)[C@@H]2C[C@H](C(=O)NCCCCCCNC(=O)CS)[C@H](c3ccc(O)cc3)N2C1=O | 0.191 | 0.963 | -0.892 | -0.523 | 0.037 | -1.69 | -0.226 (inactive) | -0.684 | -0.391 | -0.399 (inactive) | 0.0799 | -0.295 (inactive) | -0.471 (inactive) | -0.283 (inactive) | 1.97 (inactive) | 0.199 (inactive) | 0.306 (inactive) | -0.874 (inactive) | -0.898 | 0.291
8 | COCCCNC(=O)[C@@]1(Cc2ccccc2I)c2ccccc2C(=O)N(Cc2ccccc2OC)[C@H]1c1ccc(CO)cc1 | 0.0588 | -0.188 | -0.387 | -0.686 | -1.58 | 1.44 | -0.217 (inactive) | -0.533 | -0.151 | -0.113 (inactive) | -0.831 | -0.366 (inactive) | -0.0499 (inactive) | 0.671 (inactive) | 0.18 (inactive) | 1.06 (inactive) | -0.033 (inactive) | -0.113 (inactive) | 0.317 | 0.0506
